# According to PubChem BioAssay (EPA / NIEHS):
# Inconclusive results are not listed. More than one record can exist for a structure, and the calls need not agree. Active and inactive are the calls of the source. Rule for the calls, unless noted: active = hit-call score of the fitted dose curve at least 0.9, where 1 is the maximum; inactive = score below 0.9.
# Experiments:
# [1] = ATG_NFI_CIS: Attagene CIS-FACTORIAL HepG2 Assay for human Nuclear Factor I (NFI) (AID 2282989); conditions: HepG2 cis-regulatory reporter, NFI response element transcription; actives raise or lower the signal
# Summary of the method: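 HepG2 cells transiently transfected with cis-element-driven multiplexed reporter transcription units, dosed for 24 h. Reporter mRNA quantified by RT-PCR, fluorescent labelling, HpaI digestion and capillary electrophoresis; bidirectional fit versus DMSO baseline.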
# [2] = molecular target: Myc proto-oncogene protein (Homo sapiens) (UniProt P01106); experiment: ATG_Myc_CIS: Attagene CIS-FACTORIAL HepG2 Assay for human Myelocytomatosis (Myc) Proto-Oncogene Transcription Factor (AID 2282990); conditions: HepG2, Attagene cis-reporter transcription factor activity; actives raise or lower the signal
# Myc proto-oncogene protein (Homo sapiens), sequence (P01106 whole entry, looked up): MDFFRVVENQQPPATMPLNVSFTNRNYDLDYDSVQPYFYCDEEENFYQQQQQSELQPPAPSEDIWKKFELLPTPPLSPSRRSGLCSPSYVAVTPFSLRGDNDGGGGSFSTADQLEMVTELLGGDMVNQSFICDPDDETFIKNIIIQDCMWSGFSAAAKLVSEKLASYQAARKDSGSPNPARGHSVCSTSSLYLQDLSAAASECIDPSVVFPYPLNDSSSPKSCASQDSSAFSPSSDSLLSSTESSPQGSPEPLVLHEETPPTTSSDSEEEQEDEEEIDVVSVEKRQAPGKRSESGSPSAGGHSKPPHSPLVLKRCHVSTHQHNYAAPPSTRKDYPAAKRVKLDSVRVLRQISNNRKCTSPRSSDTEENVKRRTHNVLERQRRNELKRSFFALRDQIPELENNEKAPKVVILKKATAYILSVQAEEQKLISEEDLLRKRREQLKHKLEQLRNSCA
# Summary of the method: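 Cells of the HepG2 human liver line bear multiple cis-driven reporter transcription units. Reporter mRNA after 24 h exposure is reverse-transcribed, amplified, labelled and resolved by capillary electrophoresis, with gain- or loss-of-signal fitting relative to DMSO.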
# [3] = ATG_NRF2_ARE_CIS: Attagene CIS-FACTORIAL HepG2 Assay for human Nuclear Factor Erythroid 2 Related Factor 2 (NFR2) response to Antioxidant Response Elements (ARE) (AID 2282992); conditions: HepG2 Attagene ARE/NRF2 reporter, transcription factor activity; actives raise or lower the signal;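 for AC50: reporter mRNA level measured by RT-PCR and capillary electrophoresis fluorescence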
# Summary of the method: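 Cis-factorial assay: transfected HepG2 reporter library, 24 h dosing, mRNA readout via RT-PCR/CE; DMSO-referenced bidirectional analysis.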
# [4] = ATG_Oct_MLP_CIS: Attagene CIS-FACTORIAL HepG2 Assay for human Octamer-Binding Transcription Factor (Oct) (AID 2282993); conditions: HepG2 Attagene cis-factorial Oct reporter, mRNA; actives raise or lower the signal
# Summary of the method: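 HepG2 cells transiently transfected with cis-promoter-driven multiplexed reporter transcription units, dosed for 24 h. Reporter mRNA quantified by RT-PCR, fluorescent labelling, HpaI digestion and capillary electrophoresis; bidirectional fits versus DMSO baseline.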
# [5] = molecular target: Cellular tumor antigen p53 (Homo sapiens) (UniProt P04637); experiment: ATG_p53_CIS: Attagene CIS-FACTORIAL HepG2 Assay for human p53 Transcription Factor (AID 2282994); conditions: HepG2 p53 cis-element reporter, Attagene mRNA; actives raise or lower the signal
# Cellular tumor antigen p53 (Homo sapiens), sequence (P04637 whole entry, looked up): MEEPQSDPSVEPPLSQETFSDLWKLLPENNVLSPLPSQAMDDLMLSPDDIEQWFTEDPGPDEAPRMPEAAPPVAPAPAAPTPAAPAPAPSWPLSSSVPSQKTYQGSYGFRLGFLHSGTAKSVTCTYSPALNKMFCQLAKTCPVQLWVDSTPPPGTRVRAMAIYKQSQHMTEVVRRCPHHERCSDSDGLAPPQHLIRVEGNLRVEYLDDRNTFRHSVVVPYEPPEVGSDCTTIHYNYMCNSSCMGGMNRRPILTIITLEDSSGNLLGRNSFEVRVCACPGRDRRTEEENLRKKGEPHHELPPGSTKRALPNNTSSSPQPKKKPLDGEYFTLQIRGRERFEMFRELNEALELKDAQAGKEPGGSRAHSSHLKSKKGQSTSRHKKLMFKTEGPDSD
# Summary of the method: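 Using HepG2 hepatoma cells carrying cis-acting multiplexed reporters, mRNA induction is detected after a 24 h exposure. Gain- and loss-of-signal responses are fitted relative to DMSO-treated cells.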
# [6] = molecular target: human Peroxisome Proliferator-activated Receptor alpha (PPARa), PPARA (gene 5465) (UniProt Q07869); experiment: ATG_PPARa_TRANS: Attagene TRANS-FACTORIAL HepG2 Assay for human Peroxisome Proliferator-activated Receptor alpha (PPARa) (AID 2283001; active = hit-call score of the fitted dose curve at least 0.9, where 1 is the maximum;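 for AC50: potency for gain of reporter signal over DMSO so agonist or activator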)
# human Peroxisome Proliferator-activated Receptor alpha (PPARa), PPARA (gene 5465), sequence (Q07869 whole entry, looked up, the tested form may be a part): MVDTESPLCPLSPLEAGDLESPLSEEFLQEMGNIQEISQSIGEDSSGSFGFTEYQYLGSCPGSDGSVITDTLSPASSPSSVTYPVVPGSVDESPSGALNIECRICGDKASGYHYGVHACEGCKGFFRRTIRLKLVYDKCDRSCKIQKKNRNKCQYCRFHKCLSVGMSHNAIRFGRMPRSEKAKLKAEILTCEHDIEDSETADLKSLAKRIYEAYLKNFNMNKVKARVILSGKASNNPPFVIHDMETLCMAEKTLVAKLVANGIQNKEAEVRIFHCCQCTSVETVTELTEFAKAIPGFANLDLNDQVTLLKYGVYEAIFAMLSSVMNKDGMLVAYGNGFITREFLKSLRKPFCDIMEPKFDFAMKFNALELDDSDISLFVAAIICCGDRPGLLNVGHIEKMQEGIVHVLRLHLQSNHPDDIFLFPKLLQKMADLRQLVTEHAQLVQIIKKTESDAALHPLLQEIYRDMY
# Summary of the method: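 Read-out is fluorescence of reporter cDNA fragments resolved by capillary electrophoresis after RT-PCR. Human HepG2 liver cells carried transfected PPARa-Gal4 chimera and GAL4-UAS reporter units, treated 24 h; activity scored as increase over DMSO.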
# [7] = molecular target: human Peroxisome Proliferator-activated Receptor delta (PPARd), PPARD (gene 5467) (UniProt Q03181); experiment: ATG_PPARd_TRANS: Attagene TRANS-FACTORIAL HepG2 Assay for human Peroxisome Proliferator-activated Receptor delta (PPARd) (AID 2283002; active = hit-call score of the fitted dose curve at least 0.9, where 1 is the maximum)
# human Peroxisome Proliferator-activated Receptor delta (PPARd), PPARD (gene 5467), sequence (Q03181 whole entry, looked up): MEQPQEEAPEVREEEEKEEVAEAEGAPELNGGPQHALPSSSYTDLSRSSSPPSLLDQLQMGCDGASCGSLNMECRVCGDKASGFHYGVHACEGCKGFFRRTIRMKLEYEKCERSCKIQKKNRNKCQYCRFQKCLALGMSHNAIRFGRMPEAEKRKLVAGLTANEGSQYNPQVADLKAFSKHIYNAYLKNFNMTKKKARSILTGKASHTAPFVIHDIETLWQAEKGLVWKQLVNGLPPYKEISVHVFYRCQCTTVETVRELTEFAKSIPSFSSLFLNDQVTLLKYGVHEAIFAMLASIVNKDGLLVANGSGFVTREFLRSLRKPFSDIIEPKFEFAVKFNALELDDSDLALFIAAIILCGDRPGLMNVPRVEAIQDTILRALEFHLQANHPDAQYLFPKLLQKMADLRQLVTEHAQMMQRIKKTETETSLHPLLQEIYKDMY
# Summary of the method: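 Cell-based TRANS reporter: HepG2, transient MRTU transfection, 24 h exposure. Readout = reporter mRNA (RT-PCR/CE, 6-FAM). Gain-of-signal fit vs DMSO control.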
# [8] = molecular target: human Retinoic Acid Receptor beta (RARb), RARB (gene 5915) (UniProt P10826); experiment: ATG_RARb_TRANS: Attagene TRANS-FACTORIAL HepG2 Assay for human Retinoic Acid Receptor beta (AID 2283004; active = hit-call score of the fitted dose curve at least 0.9, where 1 is the maximum)
# human Retinoic Acid Receptor beta (RARb), RARB (gene 5915), sequence (P10826 whole entry, looked up, the tested form may be a part): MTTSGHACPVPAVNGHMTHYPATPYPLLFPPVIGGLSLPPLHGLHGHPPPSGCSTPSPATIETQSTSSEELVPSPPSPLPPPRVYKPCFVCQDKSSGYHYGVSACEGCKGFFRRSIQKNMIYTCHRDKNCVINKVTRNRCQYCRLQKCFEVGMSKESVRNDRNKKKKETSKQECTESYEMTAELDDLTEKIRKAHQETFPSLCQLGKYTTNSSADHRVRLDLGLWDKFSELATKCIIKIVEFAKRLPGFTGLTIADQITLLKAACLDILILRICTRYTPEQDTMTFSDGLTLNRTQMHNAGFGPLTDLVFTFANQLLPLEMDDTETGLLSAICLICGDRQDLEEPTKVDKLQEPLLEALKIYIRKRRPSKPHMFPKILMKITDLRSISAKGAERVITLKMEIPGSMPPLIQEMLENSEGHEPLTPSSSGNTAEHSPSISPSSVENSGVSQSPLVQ
# Summary of the method: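 Fluorescent capillary-electrophoresis detection of GAL4-UAS reporter mRNA defines the endpoint, with induction over DMSO-treated wells scored as activity. Transiently transfected human hepatoma HepG2 cells expressing exogenous NR–Gal4 proteins are exposed to test chemicals for 24 h.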
# [9] = molecular target: Nuclear receptor subfamily 1 group I member 2 (Homo sapiens) (UniProt O75469); experiment: ATG_PXR_TRANS: Attagene TRANS-FACTORIAL HepG2 Assay for human Pregnane X Receptor (PXR) (AID 2283008; active = hit-call score of the fitted dose curve at least 0.9, where 1 is the maximum)
# Nuclear receptor subfamily 1 group I member 2 (Homo sapiens), sequence (O75469 whole entry, looked up, the tested form may be a part): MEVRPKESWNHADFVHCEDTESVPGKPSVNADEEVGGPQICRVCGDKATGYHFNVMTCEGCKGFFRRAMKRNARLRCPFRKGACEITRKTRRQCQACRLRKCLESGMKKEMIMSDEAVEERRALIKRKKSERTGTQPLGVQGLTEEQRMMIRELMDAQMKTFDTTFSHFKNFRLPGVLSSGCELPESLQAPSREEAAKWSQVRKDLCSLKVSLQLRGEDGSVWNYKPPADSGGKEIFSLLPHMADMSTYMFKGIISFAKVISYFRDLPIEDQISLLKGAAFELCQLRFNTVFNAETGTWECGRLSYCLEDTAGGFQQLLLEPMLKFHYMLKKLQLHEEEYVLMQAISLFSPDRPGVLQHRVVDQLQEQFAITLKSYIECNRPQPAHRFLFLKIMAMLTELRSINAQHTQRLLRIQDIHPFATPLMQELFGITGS
# Summary of the method: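 Fluorescence intensity of FAM-labelled, HpaI-digested reporter amplicons, separated by capillary electrophoresis, quantifies induction. HepG2 cells with PXR-Gal4 trans-reporter system were exposed 24 h; DMSO defines baseline.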
# [10] = molecular target: human Retinoic Acid Receptor gamma (RARg), RARG (gene 5916) (UniProt P13631); experiment: ATG_RARg_TRANS: Attagene TRANS-FACTORIAL HepG2 Assay for human Retinoic Acid Receptor gamma (RARg) (AID 2283009; active = hit-call score of the fitted dose curve at least 0.9, where 1 is the maximum;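 for AC50: AC50 is for reporter induction above DMSO meaning RARg activation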)
# human Retinoic Acid Receptor gamma (RARg), RARG (gene 5916), sequence (P13631 whole entry, looked up, the tested form may be a part): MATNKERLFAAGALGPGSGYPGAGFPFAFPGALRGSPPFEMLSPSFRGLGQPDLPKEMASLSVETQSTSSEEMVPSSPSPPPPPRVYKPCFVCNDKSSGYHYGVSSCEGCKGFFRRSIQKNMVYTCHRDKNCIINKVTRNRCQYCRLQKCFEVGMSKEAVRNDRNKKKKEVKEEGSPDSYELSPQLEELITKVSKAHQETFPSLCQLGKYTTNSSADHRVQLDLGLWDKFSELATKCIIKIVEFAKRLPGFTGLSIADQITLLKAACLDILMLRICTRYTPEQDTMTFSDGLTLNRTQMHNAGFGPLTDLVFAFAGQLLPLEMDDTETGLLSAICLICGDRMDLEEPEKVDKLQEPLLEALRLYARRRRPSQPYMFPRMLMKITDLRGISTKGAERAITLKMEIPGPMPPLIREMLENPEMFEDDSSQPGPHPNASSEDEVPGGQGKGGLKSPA
# Summary of the method: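 HepG2 transiently transfected with GAL4-UAS reporter units and chimeric NR-Gal4 constructs; 24 h compound exposure. Reporter mRNA quantified by RT-PCR, FAM labeling, HpaI digestion and capillary electrophoresis; gain-of-signal versus DMSO.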
# [11] = BSK_3C_TissueFactor: BioMAP Diversity Plus: 3C Assay for Tissue Factor Biomarker Activity (AID 2282997); conditions: BioMAP 3C HUVEC, tissue factor biomarker readout; actives raise or lower the signal
# Summary of the method: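 Endothelial monolayers (human umbilical vein, primary) are dosed, incubated 24 h, and assayed for Tissue Factor by ELISA; DMSO serves as negative control for bidirectional fitting.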
# [12] = BSK_3C_uPAR: BioMAP Diversity Plus: 3C Assay for Urokinase-type plasminogen activator receptor (uPAR) Biomarker Activity (AID 2282998); conditions: BioMAP 3C HUVEC, uPAR biomarker ELISA; actives raise or lower the signal
# Summary of the method: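 Human umbilical vein endothelial primary cells were exposed to test chemical for 24 h. Cell-surface uPAR was then quantified by ELISA, and responses were fitted bidirectionally against DMSO as negative control and baseline.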
# [13] = BSK_3C_VCAM1: BioMAP Diversity Plus: 3C Assay for Vascular cell adhesion molecule 1 (VCAM1) Biomarker Activity (AID 2282999); conditions: BioMAP 3C HUVEC, VCAM1 ELISA, cytokine-stimulated; actives raise or lower the signal
# Summary of the method: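 Endothelial cells from human umbilical vein are treated with test chemical. At 24 h, VCAM-1 is measured by ELISA, and responses in either direction are fitted relative to DMSO.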
# [14] = BSK_4H_Eotaxin3: BioMAP Diversity Plus: 4H Assay for Eotaxin 3 Biomarker Activity (AID 2283000); conditions: primary human endothelial cells (HUVEC); actives raise or lower the signal;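 for outcome: CCL26 protein level quantified by ELISA in parallel with SRB cytotoxicity check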
# Summary of the method: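 ELISA quantitation of CCL26 (Eotaxin-3) protein from chemically dosed human vascular endothelial cells at 24 h; increases and decreases both scored relative to DMSO-treated baseline.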
# [15] = read-out: Intercellular Adhesion Molecule 1 (ICAM1), ICAM1 (gene 3383); experiment: BSK_3C_ICAM1: BioMAP Diversity Plus: 3C Assay for Intercellular Adhesion Molecule 1 (ICAM1) Biomarker Activity (AID 2283003); conditions: primary human endothelial cells (HUVEC); actives raise or lower the signal
# Summary of the method: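 HUVEC primary cells stimulated under 3C conditions; ICAM1 measured by ELISA 24 h after compound dosing. Curves fitted bidirectionally against the DMSO baseline. Overt cytotoxicity checked by SRB staining of parallel cultures.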
# [16] = BSK_3C_Proliferation: Cell Proliferation Assessment in the BioMAP Diversity Plus: 3C Assay (AID 2283006); conditions: primary human endothelial cells (HUVEC);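 for AC50: potency may reflect either rise or fall in cell number versus DMSO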
# Summary of the method: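 Subconfluent HUVEC (3C system) cultured with chemical; relative cell number read at 48 h by sulforhodamine B total-protein staining (0.1% SRB after 10% TCA fixation, 560 nm). Bidirectional fit relative to DMSO.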
# [17] = molecular target: Peroxisome proliferator-activated receptor gamma (Homo sapiens) (UniProt P37231); experiment: ATG_PPARg_TRANS: Attagene TRANS-FACTORIAL HepG2 Assay for human Peroxisome Proliferator-activated Receptor-gamma (PPARg) (AID 2283007; active = hit-call score of the fitted dose curve at least 0.9, where 1 is the maximum)
# Peroxisome proliferator-activated receptor gamma (Homo sapiens), sequence (P37231 whole entry, looked up, the tested form may be a part): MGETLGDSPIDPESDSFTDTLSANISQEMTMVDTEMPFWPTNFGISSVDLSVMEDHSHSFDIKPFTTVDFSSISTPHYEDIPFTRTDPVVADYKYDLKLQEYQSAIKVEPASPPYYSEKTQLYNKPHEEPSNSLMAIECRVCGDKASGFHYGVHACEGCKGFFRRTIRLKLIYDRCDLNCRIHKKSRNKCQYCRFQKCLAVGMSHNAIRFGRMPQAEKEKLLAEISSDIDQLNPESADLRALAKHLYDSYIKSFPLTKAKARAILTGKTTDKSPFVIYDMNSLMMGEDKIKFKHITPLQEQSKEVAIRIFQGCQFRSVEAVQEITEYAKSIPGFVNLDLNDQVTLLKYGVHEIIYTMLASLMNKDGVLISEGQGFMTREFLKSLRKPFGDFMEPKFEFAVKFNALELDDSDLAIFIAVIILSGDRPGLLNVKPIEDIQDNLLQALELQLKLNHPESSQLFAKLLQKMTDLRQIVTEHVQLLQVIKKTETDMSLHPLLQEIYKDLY
# Summary of the method: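 HepG2 cells transiently transfected with multiplexed GAL4-UAS reporter units and exogenous chimeric NR-Gal4 proteins; reporter mRNA quantified after 24 h compound exposure by RT-PCR, fluorescent labelling, HpaI digestion and capillary electrophoresis; gain-of-signal fitted versus DMSO baseline.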
# [18] = molecular target: human RAR-related Orphan Receptor beta (RORb), RORB (gene 6096) (UniProt Q92753); experiment: ATG_RORb_TRANS: Attagene TRANS-FACTORIAL HepG2 Assay for human RAR-related Orphan Receptor beta (RORb) (AID 2283010; active = hit-call score of the fitted dose curve at least 0.9, where 1 is the maximum)
# human RAR-related Orphan Receptor beta (RORb), RORB (gene 6096), sequence (Q92753 whole entry, looked up, the tested form may be a part): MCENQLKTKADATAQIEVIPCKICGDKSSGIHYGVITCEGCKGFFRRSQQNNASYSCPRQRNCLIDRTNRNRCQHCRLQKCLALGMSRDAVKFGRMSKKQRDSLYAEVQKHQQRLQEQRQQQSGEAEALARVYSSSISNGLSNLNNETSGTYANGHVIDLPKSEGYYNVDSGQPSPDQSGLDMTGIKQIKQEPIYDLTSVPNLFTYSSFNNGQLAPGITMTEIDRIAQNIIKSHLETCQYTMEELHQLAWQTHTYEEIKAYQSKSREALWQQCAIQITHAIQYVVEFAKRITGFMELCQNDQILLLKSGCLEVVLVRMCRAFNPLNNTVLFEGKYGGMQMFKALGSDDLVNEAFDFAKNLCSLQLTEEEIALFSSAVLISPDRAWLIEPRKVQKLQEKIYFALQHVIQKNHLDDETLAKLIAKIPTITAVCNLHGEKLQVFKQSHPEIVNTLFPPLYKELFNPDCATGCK
# Summary of the method: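 HepG2 cells transiently transfected with GAL4-UAS reporter units expressing chimeric NR-Gal4 protein; reporter mRNA measured 24 h after dosing by RT-PCR, 6-FAM labelling and capillary electrophoresis. Gain-of-signal fitted relative to DMSO baseline.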
# [19] = molecular target: Retinoic acid receptor alpha (Homo sapiens) (UniProt P10276); experiment: ATG_RARa_TRANS: Attagene TRANS-FACTORIAL HepG2 Assay for human Retinoic Acid Receptor alpha (RARa) (AID 2283005; active = hit-call score of the fitted dose curve at least 0.9, where 1 is the maximum)
# Retinoic acid receptor alpha (Homo sapiens), sequence (P10276 whole entry, looked up, the tested form may be a part): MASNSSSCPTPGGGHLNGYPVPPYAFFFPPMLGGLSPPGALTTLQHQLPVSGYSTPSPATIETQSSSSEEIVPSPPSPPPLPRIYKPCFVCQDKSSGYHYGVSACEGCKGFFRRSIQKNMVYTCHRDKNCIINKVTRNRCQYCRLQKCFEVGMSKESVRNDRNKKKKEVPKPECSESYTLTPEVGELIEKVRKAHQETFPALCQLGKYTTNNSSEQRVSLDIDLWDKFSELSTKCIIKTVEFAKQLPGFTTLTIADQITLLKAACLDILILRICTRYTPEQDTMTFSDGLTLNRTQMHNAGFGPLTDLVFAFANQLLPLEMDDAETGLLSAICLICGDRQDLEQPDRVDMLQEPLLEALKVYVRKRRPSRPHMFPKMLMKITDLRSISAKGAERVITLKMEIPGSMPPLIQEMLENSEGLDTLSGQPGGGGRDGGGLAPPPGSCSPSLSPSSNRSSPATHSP
# Summary of the method: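 Reporter transcripts, measured by RT-PCR with fluorescent labeling and capillary electrophoresis after 24 h dosing, reflect activity of an exogenous human RARa–GAL4 fusion in transiently transfected HepG2. Fitted for increase relative to DMSO.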
structure (smiles),measurement,setting,value
CCOC=O,outcome,[1],inactive
same,outcome,[2],inactive
same,outcome,[3],inactive
same,outcome,[4],inactive
same,outcome,[5],inactive
same,outcome,[6],inactive
same,outcome,[7],inactive
same,outcome,[8],inactive
same,outcome,[9],inactive
same,outcome,[10],inactive
CCN(CC)CC,outcome,[1],inactive
same,outcome,[2],inactive
same,outcome,[3],inactive
same,outcome,[4],inactive
same,outcome,[5],inactive
same,outcome,[6],inactive
same,outcome,[7],inactive
same,outcome,[9],inactive
same,outcome,[10],inactive
COc1cccc(O)c1,outcome,[1],inactive
same,outcome,[2],inactive
same,outcome,[3],inactive
same,outcome,[4],inactive
same,outcome,[5],inactive
same,outcome,[11],inactive
same,outcome,[12],inactive
same,outcome,[13],inactive
same,outcome,[14],inactive
same,outcome,[7],inactive
same,outcome,[15],inactive
same,outcome,[16],inactive
O=C(Nc1ccc(Cl)c(Cl)c1)c1cc(Cl)cc(Cl)c1O,outcome,[1],inactive
same,outcome,[2],inactive
same,AC50,[3],0.522 µM (active)
same,AC50,[4],1.11 µM (active)
same,AC50,[5],10.9 µM (active)
same,AC50,[6],4.32 µM (active)
same,outcome,[7],inactive
same,AC50,[17],4.33 µM (active)
same,AC50,[9],2.74 µM (active)
same,outcome,[10],inactive
same,outcome,[18],inactive
Oc1ccc(Cc2ccccc2O)cc1,outcome,[1],inactive
same,outcome,[2],inactive
same,AC50,[3],81 µM (active)
same,outcome,[4],inactive
same,outcome,[5],inactive
same,outcome,[11],inactive
same,outcome,[12],inactive
same,outcome,[13],inactive
same,AC50,[14],0.149 µM (active)
same,outcome,[14],inactive
same,outcome,[6],inactive
same,outcome,[7],inactive
same,outcome,[15],inactive
same,AC50,[16],15.9 µM (active)
same,outcome,[16],inactive
same,outcome,[17],inactive
same,outcome,[9],inactive
Cc1cc(Cc2cc(C)cc(C(C)(C)C)c2O)c(O)c(C(C)(C)C)c1,AC50,[1],25.8 µM (active)
same,AC50,[2],136 µM (active)
same,outcome,[3],inactive
same,outcome,[4],inactive
same,outcome,[5],inactive
same,outcome,[6],inactive
same,outcome,[7],inactive
same,outcome,[8],inactive
same,outcome,[19],inactive
same,AC50,[9],0.0594 µM (active)
same,outcome,[10],inactive
Cc1cc(=O)oc2cc(O)ccc12,outcome,[1],inactive
same,outcome,[2],inactive
same,outcome,[3],inactive
same,outcome,[4],inactive
same,outcome,[5],inactive
same,outcome,[7],inactive
same,AC50,[9],12 µM (active)
same,outcome,[9],inactive
same,outcome,[18],inactive
O=C1c2ccc(O)c(O)c2C(=O)c2c(O)ccc(O)c21,outcome,[1],inactive
same,outcome,[2],inactive
same,AC50,[3],6.19 µM (active)
same,outcome,[4],inactive
same,outcome,[5],inactive
same,outcome,[11],inactive
same,AC50,[12],8.14 µM (active)
same,outcome,[13],inactive
same,outcome,[14],inactive
same,outcome,[6],inactive
same,outcome,[7],inactive
same,outcome,[15],inactive
same,outcome,[8],inactive
same,outcome,[16],inactive
same,outcome,[17],inactive
same,outcome,[9],inactive
same,AC50,[10],50 µM (active)
same,outcome,[18],inactive
